Abeta rescue: restores growth of yeast expressing A-beta42 peptide; yeast expressing A-beta42, growth rescue, OD600, 48 h; response scale: 0% DMSO, 100% iron-clioquinol control; Potency, µM (series often up to 46.1 µM), hits mostly activators; 410,000 tested, 0.063% active; further: nearly all actives have a fitted effect of over 55% in size
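Growth rescue measured by 600 nm absorbance after 48 h yeast culture at 30 C with compound. Values normalized between DMSO and an equimolar ferric chloride plus clioquinol control.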
aSyn rescue: rescues yeast growth from alpha-synuclein toxicity; Yeast expressing alpha-synuclein, growth rescue, BacTiter-Glo, 24 h; 370,000 tested, 0.14% active; Potency, µM (doses to about 46.1 µM), inactives show at the top dose growth rescue (activation), usual class: activators; further: % of control where 0% means no effect; nearly all actives have a fitted effect of over 65% in size
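Readout is rescue of growth in alpha-synuclein-expressing yeast, so inhibitors of toxicity appear as activators. Growth after 24 hr at 30 deg C in galactose medium is quantified by luminescence.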
FUS suppressor: suppressors of FUS proteinopathy in yeast | Potency, µM (highest dose often 76.6 µM), most hits filed as activators | 390,000 tested, 0.24% active | S. cerevisiae FUS-expressing, growth rescue, OD600, 24 h;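 further: plate controls were DMSO vehicle for no effect and reference control for full effect; nearly all actives have a fitted effect of over 55% in size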
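Galactose (2%) drives FUS expression in yeast precultured in raffinose; seeding density OD 0.005. Test compounds incubated 24hr at 30C and 99% humidity before absorbance at 600 nm was measured.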
Mito fusion yeast: mitochondrial division inhibition or fusion activation. Potency, µM (series often up to 46.1 µM), inactives show at the highest dose growth rescue (activation), actives largely listed as activators. AID 485298. S. cerevisiae fusion-defective mutant growth rescue, CellTiterGlo 48 h. 320,000 tested, 0.23% active; further: % of control where 0% means no effect; nearly all actives have a fitted effect of over 45% in size
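Luminescent cell viability in 1536-well qHTS format served as the measure of rescued growth in ts fusion-mutant S. cerevisiae cultured on non-fermentable YPEG for 48 hours at 37C.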
TDP43 rescue: rescues yeast growth from TDP-43 toxicity. 410,000 tested, 1.8% active. Potency, µM (doses to about 46.1 µM), without a hit: at the top dose growth rescue (activation), actives largely listed as activators. TDP-43 expressing yeast growth rescue, BacTiter-Glo, 24 h; further: % of control where 0% means no effect; nearly all actives have a fitted effect of over 50% in size
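In this qHTS, compounds that restore growth of yeast expressing TDP-43 appear as activators. Cells (OD600=0.02, galactose medium, raffinose-pregrown) are incubated with compound 24 hr at 30 deg C and growth is quantified by BacTiter-Glo.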
Starred values were filed as active, the others as inactive; i = inactive; ? = inconclusive; nt = no result given; [ ] = dose if it differs, or a comment. Compounds with a hit are over-represented: about 2.2% of the library has one in this group of screens. The call rests on the fitted dose curve; in most records, active means well fitted curve in the direction sought with a large enough effect; inconclusive means small, poorly fitted or top-dose-only effect, or another doubt; inactive means no such curve, though single readings can be large; an effect the other way counts as inactive or inconclusive. Potency means the concentration at half of the fitted maximal effect.

SMILES	Abeta rescue	aSyn rescue	FUS suppressor	Mito fusion yeast	TDP43 rescue
CCOc1ccc(CCNC(=O)C(CC(C)C)N2Cc3ccccc3C2=O)cc1OCC (configuration not stated)	i	nt	i	nt	9.4%
Cc1cccc2sc(N(Cc3cccnc3)C(=O)CCOc3ccccc3)nc12	i	nt	i	nt	4.6%
Cc1nc(SC2CC(=O)N(c3ccccc3)C2=O)n[nH]1 (configuration not stated)	i	-10.6%	i	-15.9%	4.47µM*
Cc1ccc(S(=O)(=O)c2cc3cc(C(=O)Nc4ccc(C)cc4C)ccc3oc2=O)cc1	i	nt	i	nt	-17.1%
Nc1ncnc2c1ncn2C1O[C@H](CO)[C@@H](O)[C@@H]1O (some centres not stated)	i	-1.1%	i	5.6%	7.5%
Nc1ccc(C2CCCc3nonc32)c2nonc12 (configuration not stated)	i	1.0%	i	7.0%	22.4µM*
COc1cc2nc(Cl)nc(NC(C)C)c2cc1OC	nt	0.3%	nt	nt	nt
S=C(Nc1ccccc1)Nc1cccc(Br)c1	i	-8.3%	i	-6.9%	14.7%
CC(C)(C)c1ccc(OCCC(=O)OCC(=O)NC2CCS(=O)(=O)C2)cc1 (configuration not stated)	i	4.4%	i	-4.5%	22.5%
C=CCn1c(SCc2c(F)cccc2Cl)nnc1-c1ccco1	i	-0.8%	i	7.6%	12.6µM*
Cc1ccc(S(=O)(=O)N2C(c3cccc(Cl)c3)CC=C(C(=O)O)C2c2cccc(Cl)c2)cc1 (configuration not stated)	i	-0.5%	i	nt	15.7%
CCC(C(=O)NCc1ccccc1Cl)n1nc(C)c2sc3ccccc3c2c1=O (configuration not stated)	i	nt	i	nt	17.3%
Cn1c(=O)n(-c2ccc(C(C)(C)C#N)cc2)c2c3cc(-c4cnc5ccccc5c4)ccc3ncc21	nt	-0.7%[92.2 µM]	nt	nt	nt
O=C1c2cccnc2-c2ncccc21	i	-11.9%	i	1.3%	2.2%
CCC(C)Nc1nc(-c2cccc(OC)c2O)nc2ccccc12 (configuration not stated)	i	-8.7%	i	0.8%	11.2µM*
CSc1nc2ccc(NS(=O)(=O)c3c(Cl)cccc3Cl)cc2s1	i	23.6%	nt	4.9%	10µM*
O=C1C=C(c2cc(F)ccc2F)C[C@@H](c2ccc(F)cc2)C1	i	9.8%	i	?	22.4µM*
CN(C1=C(N2CCOCC2)C(=O)c2ccccc2C1=O)c1ccccc1	i	-32.8%	nt	8.6%	11.2µM*
CCCn1c(NC(=O)c2ccccc2Br)nc2ccccc21	i	10.5%	i	-4.2%	15.8µM*
CCS(=O)(=O)c1ncc(Cl)c(C(=O)N2CCN(c3cccc(Cl)c3)CC2)n1	i	nt	i	nt	12.6µM*
Cc1ccc(SCCC(=O)OCn2nnc3ccccc3c2=O)cc1	i	3.6%	i	-3.9%	35.5µM*
Cn1ccc(NC(=O)Nc2ccc(Cl)cc2Cl)n1	i	-1.5%	i	4.0%	14.1µM*
COC(=O)[C@]12C[C@H](CC(=O)NCc3ccc(C)o3)C(=O)N(Cc3ccccc3)C1=C[C@H](COCc1ccccc1)O[C@@H]2C	nt	nt	35.5µM*	nt	nt
O=C(Nc1cccn(Cc2c(Cl)cccc2Cl)c1=O)C1CC1	i	-15.4%	i	0.0%	?
COc1ccc(CNC(=O)Cc2ccc(NC(=O)N3CCSc4ncccc43)cc2)cc1	i	nt	i	nt	0.2%
SMILES	Abeta rescue	aSyn rescue	FUS suppressor	Mito fusion yeast	TDP43 rescue
CN(C)c1ccc(C=Nc2ccccc2C(N)=O)cc1	i	-12.3%	i	-2.1%	11.2µM*
COc1cccc(NC(=O)c2cc(-c3ccccn3)nc3ccccc23)c1	i	-3.3%	nt	16.0%	25.1µM*
O=C(Nc1ccccc1)OCCc1ccccc1	i	-20.0%	i	nt	35.5µM*
COc1ccc(/C=C/C(=O)N2CCCc3ccccc32)cc1	i	-1.0%	nt	28.7%	20µM*
O=C(N/N=C/c1cccc([N+](=O)[O-])c1O)c1cccs1	i	7.94µM*	nt	3.7%	27.5%
Cc1nn(-c2ccc(N3CCCCC3)nn2)c(C)c1CCC(=O)Nc1ccc(F)cc1F	i	nt	i	nt	-13.1%
c1ccc(CNc2nc(NCc3ccco3)nc(N3CCOCC3)n2)cc1	i	3.0%	i	-6.5%	21.0%
COc1ccc(NC(=O)c2cc(-c3ccc(F)cc3OC(C)C)n[nH]2)c(OC)c1	i	-19.2%	i	nt	25.1µM*
CC(=O)N(Cc1cccnc1)c1nc2c(F)cc(F)cc2s1	i	nt	i	nt	18.7%
CC(C)C1C(=O)N(Cc2cn(CCC3OCCCO3)nn2)CCS(=O)(=O)N1Cc1ccc(-c2ccc(Cl)cc2)cc1 (configuration not stated)	i	-0.7%	i	nt	15.7%
CN1OC[C@@H]2CN(Cc3cc(Cl)cc(Cl)c3)[C@H](c3cccc(Br)c3)C[C@@H]21	i	-9.2%	i	nt	35.5µM*
CCc1cc(-c2nc(N)ncc2-c2csc(C)n2)c(O)cc1OC	i	1.1%	i	0.2%	10.7%
Cc1ccc(C)c(N2CCN(C(=O)c3ccc(CS(=O)(=O)c4ccc(Br)cc4)o3)CC2)c1	i	nt	?	nt	-14.1%
CC(=O)c1cccc(NC(=O)c2cccc3c(-c4cccnc4)coc23)c1	i	1.3%	i	nt	?
Cc1cccc(NNC(=S)Nc2c(C)cccc2C)c1	7.08µM*	11.9%	i	-47.2%	?
O=C(COC(=O)/C=C/c1ccc(Cl)cc1)NC1CCCCCC1	i	-1.4%	i	1.2%	11.3%
CCOc1ccc(C(=O)COc2ccc(NC(C)=O)cc2)cc1	i	6.9%	11.2µM*	0.2%	-1.0%
CCc1ccc(C(=O)c2cn(CC(=O)Nc3cc(OC)ccc3OC)c3nc(C)ccc3c2=O)cc1	i	nt	35.5µM*	nt	-26.3%
O=C(N/N=C\c1cccc([N+](=O)[O-])c1O)C1COc2ccccc2O1 (configuration not stated)	i	6.31µM*	i	-2.8%	11.2µM*
O=C(Nc1ccccc1N1CCOCC1)c1cc2c(s1)CCCCC2	i	-17.6%	i	-1.2%	7.94µM*
COc1ccc(NC(=O)N(C)C[C@H]2Oc3ccc(NC(=O)Nc4ccc(C(F)(F)F)cc4)cc3C(=O)N([C@H](C)CO)C[C@@H]2C)cc1	i	-0.6%	35.5µM*	nt	24.6%
Cn1c(=O)n(CCc2ccccc2)c(=O)c2c1nc1n2CCCN1CCc1ccccc1	i	0.9%	i	?	12.6µM*
Clc1ccc2c(c1)c1ccccc1n2CN1CCOCC1	i	-4.5%	i	-11.6%	?
O=S(=O)(NCCOc1ccccc1Cl)c1ccc2oc3ccccc3c2c1	i	?	i	nt	19.3%

High-throughput results from PubChem.
